About 35 (0.06%) of roughly 59,000 compounds were called active. About 19% were inconclusive and are not listed. Rule as the data show it: active = max dye-equivalent concentration above about 10 nM; inconclusive = between about 1.1 nM and that limit; inactive = weaker than that. The sample as a whole holds a higher share of actives than the screen did.
experiment: qHTS Assay for Spectroscopic Profiling in Texas Red Spectral Region; conditions: Compound fluorescence, Texas Red channel, 547/618 nm; active compounds read high
Source text: NIH Molecular Libraries Screening Centers Network [MLSCN] NIH Chemical Genomics Center [NCGC] […] Occasionally, the artifactual effect may originate from the compound#s own spectral or other biophysical properties which generally tend to track its assay concentration. Pre-screening/profiling the library with respect to the compounds# spectral properties should help one exclude false positives early on. While the most informative fluorescent profiling data set is obtained by performing a full excitation and emission scan of each well by using a monochromator-based plate reader, such an approach is practical only on a very limited scale as scanning each well requires long time. An alternative approach, applied here, is to perform plate reader scans using selected excitation and emission wavelength pairs to generate a multidimensional relational database that correlates compound concentration and the respective relative fluorescence intensity at a given wavelength set. A standard curve of Texas Red (TR) present on each plate as six-point concentration series, was used to compute a normalized fluorescence response, termed dye-equivalent concentration, for each compound at each concentration.
NCGC Assay Protocol Summary: Buffer: 100 mM Tris buffer, pH 8.0 Dye standard plate: The wells in columns 1 through 4 of a Kalypsys polypropylene 1536-well compound plate were filled with standard solutions of fluorophore corresponding to the spectral region of interest. Solutions of TR were placed in the following wells: U1, V1: 3 mM, U2, V2: 300 uM, U3, V3: 30 uM, U4, V4: zero (DMSO), W1, X1: 3 uM, W2, X2: 900 nM, W3, X3: 300 nM, W4, X4: zero (DMSO). Assay Steps: Six uL of buffer were dispensed to 1536-well Greiner black plates. Compounds and dye standards (23 nL) were transferred via Kalypsys PinTool. The plates were incubated for 15 min at room temperature, and then read on ViewLux (Perkin-Elmer) High-throughput CCD imager using 547 nm and 618 nm excitation and emission filter set. Keywords: NIH Roadmap, MLSCN, MLI, MLSMR, qHTS, NCGC, Texas Red, Fluorescent Profiling.

Row | SMILES | max dye-equivalent concentration
1 | Cc1cc(C(F)(F)F)n2ncc(-c3ccccc3)c2n1 | inactive
2 | CC(C)(C)c1csc(NC2=NS(=O)(=O)c3ccccc32)n1 | inactive
3 | O=C(O)COc1c(Cl)cc(Cl)c2cccnc12 | inactive
4 | COc1ccc(OC)c(C(=O)CSc2nnc(-c3cccs3)o2)c1 | inactive
5 | CC1Cn2c(nnc2-c2cccs2)S1 (centres undefined) | inactive
6 | Cc1nn(-c2ccccc2)c2sc(C(=O)N(Cc3ccco3)C(C)C(=O)NC(C)(C)C)cc12 (centres undefined) | inactive
7 | COc1ccc(-c2c3c(=O)n(C)c(=O)n(C)c3cn2NC(C)=O)cc1 | inactive
8 | O=C(CN1CCN(c2ccccn2)CC1)NCc1cccs1 | inactive
9 | COCCNC(=S)c1ccc(OC)cc1 | inactive
10 | N#CCCn1c(=O)c(-c2cc(F)cc(F)c2)nc2cnc(Oc3ccccc3)nc21 | inactive
11 | Cc1ccc(F)cc1NC(=O)c1ccc2c(c1)OCO2 | inactive
12 | O=C(NCC1CCCO1)C(C(=O)c1ccccc1)n1cc(Cl)ccc1=O (centres undefined) | inactive
13 | c1cncc(CNc2ccnc(-c3ccc4c(c3)OCO4)n2)c1 | inactive
14 | COC(=O)CN(c1nc(C)c(Cl)c(OC)n1)S(=O)(=O)c1ccc(C)cc1 | inactive
15 | COCCn1c(=O)c(-c2cc(F)cc(F)c2)nc2cncnc21 | inactive
16 | COc1ccc2nc(NC3=NCN(CC4CCCO4)CN3)nc(C)c2c1 (centres undefined) | inactive
17 | COc1ccc2[nH]c(=O)c(CN(CC3CCCO3)C(=O)Nc3ccccc3)cc2c1 (centres undefined) | inactive
18 | COc1ccc(OCc2cccc(C(=O)N3CCCC3)c2)cc1 | inactive
19 | CCOc1ccccc1/C=c1\sc2nc(-c3ccco3)nn2c1=O | inactive
20 | Cc1cc(C)nc(SCc2nnc(SCC(=O)Nc3ncc(C)s3)n2Cc2ccco2)n1 | inactive
21 | Cc1noc(C)c1-c1nc(Nc2ccccc2)c2ccccc2n1 | inactive
22 | CC(C)c1nc(N2CCOCC2)c(C#N)c2c1COC(C)(C)C2 | inactive

Row | SMILES | max dye-equivalent concentration
23 | COc1ccc(-c2nc3cnc(Oc4ccccc4)nc3n(Cc3cccs3)c2=O)cc1 | inactive
24 | COCCn1c(=O)c(-c2cccs2)nc2cnc(N3CCN(C)CC3)nc21 | inactive
25 | O=C(O)CCC(=O)N(Cc1ccco1)c1nc(-c2ccccc2)cs1 | inactive
26 | CCC(c1nnnn1C1CCCC1)N1CCN(C(=O)c2ccco2)CC1 (centres undefined) | inactive
27 | COCCNC(=O)C(c1ccc(C)o1)N(Cc1cccs1)C(=O)c1snc(C(N)=O)c1N (centres undefined) | inactive
28 | Cn1c(=O)c(-c2ccccc2)nc2cnc(N3CCNCC3)nc21 | inactive
29 | CN(c1ccccc1)c1ccc(/C=c2\s/c(=C(/C#N)C(=O)C(C)(C)C)n(Cc3ccco3)c2=O)cc1 | 54 nM (active)
30 | CCN(CC)C(=O)N1CCN(C(=O)c2ccc(C)cn2)CC1 | inactive
31 | COc1ccc(-c2nc3cnc(OC)nc3n(Cc3ccc(F)cc3)c2=O)cc1 | inactive
32 | CCc1ccccc1N(CC(=O)N1CCN(c2ccccc2F)CC1)S(C)(=O)=O | inactive
33 | CCOCCOC(=O)C1=C(C)N(C)C(=O)NC1c1ccccc1F (centres undefined) | inactive
34 | CC(NCCO)C(=O)C12CC3CC(CC(C3)C1)C2 (centres undefined) | inactive
35 | CN(C)c1ccc(-c2nc(NCCN3CCOCC3)c3ccccc3n2)cc1 | inactive
36 | O=C(OCC(O)C(O)COC(=O)c1ccccc1)c1ccccc1 (centres undefined) | inactive
37 | CCOCCN(C=O)c1cccc(OC)c1 | inactive
38 | COc1ccc(-c2ccnc(SCC(=O)N3CCOCC3)n2)cc1 | inactive
39 | c1ccc(-c2oc3ncnc(N4CCOCC4)c3c2-c2ccccc2)cc1 | inactive
40 | CS(=O)(=O)Nc1cccc(-c2cncnc2Nc2ccccc2)c1 | inactive
41 | CCOC(=O)CSc1nc2sc3c(c2c(=O)[nH]1)CC(C)(C)OC3 | inactive
42 | O=c1c(CCc2ccccc2)nc2cnc(N3CCNCC3)nc2n1Cc1cccs1 | inactive
43 | CCOCC(=O)Nc1cc(OC)c(Cl)cc1OC | inactive
44 | CCc1ccc2oc(=O)cc(CN3CCCCC3C)c2c1 (centres undefined) | inactive

Row | SMILES | max dye-equivalent concentration
45 | O=C1NC(=O)[C@@](Cc2ccccc2)(c2cccnc2)N1 | inactive
46 | CC1(C)S[C@@H]2[C@@H](NC(=O)[C@@H](N)c3ccccc3)C(=O)N2[C@H]1C(=O)O | inactive
47 | O=c1c(-c2ccc(F)cc2)nc2cnc(N3CCNCC3)nc2n1Cc1cccs1 | inactive
48 | COc1ccccc1CNc1ncnc2ccc(-c3ccc4c(c3)OCO4)cc12 | inactive
49 | Cc1cc(N2CCCC2)n2nc(C)c(-c3ccccc3)c2n1 | inactive
50 | COCCNc1cc(-c2c(C)noc2C)ncn1 | inactive
51 | CC(CCc1ccccc1)NC(=O)c1ccc(Br)o1 (centres undefined) | inactive
52 | COc1ccc(Cl)cc1NC(=O)c1oc(C)nc1C | inactive
53 | CCNc1ncc2nc(CCc3ccccc3)c(=O)n(-c3ccc(OC)cc3)c2n1 | inactive
54 | COC(=O)c1ccccc1NC(=O)CSc1ccccn1 | inactive
55 | Cc1nc(NCCN)c(C#N)c2c1COC(C)(C)C2 | inactive
56 | Cn1c(=O)c(CCc2ccccc2)nc2cnc(Nc3ccccc3)nc21 | inactive
57 | COc1ccc(C(C)=O)cc1COC(=O)Cn1cnc2ccccc2c1=O | inactive
58 | CN(C)c1cc(N)c2ccccc2n1 (tested in a mixture with another compound) | inactive
59 | Cc1nn(-c2ccccc2)c(CC(C)(C)C(=O)O)c1C(=O)O | inactive
60 | CCOC(=O)N1CCC(Nc2c(NCCCN3CCN(c4ccc(OC)cc4)CC3)c(=O)c2=O)CC1 | inactive
61 | COCCn1c(=O)c(-c2ccccc2)nc2cnc(N3CCOCC3)nc21 | inactive
62 | CCNc1nc(NCC)nc(N(C)n2cnnc2)n1 | inactive
63 | CC1Cc2cc(/C(O)=C3\C(=O)C(=O)N(CCN4CCOCC4)C3c3ccccc3F)ccc2O1 (centres undefined) | inactive
64 | Cc1nc2nc(COc3ccccc3)[nH]n2c(=O)c1C | inactive
